The text below walks through data of ChEMBL document CHEMBL1201862, “PubChem BioAssay data set” (2004).

In all, about 400,000 compounds went through this assay and about 1,900 (0.47%) were called active. Another 14% or so got no clear call; they are omitted. The rule behind the calls is not given here. The entries come from a sample that favours actives as a whole.

Chain of Ataxin-2 (Homo sapiens) (Q99700 whole entry): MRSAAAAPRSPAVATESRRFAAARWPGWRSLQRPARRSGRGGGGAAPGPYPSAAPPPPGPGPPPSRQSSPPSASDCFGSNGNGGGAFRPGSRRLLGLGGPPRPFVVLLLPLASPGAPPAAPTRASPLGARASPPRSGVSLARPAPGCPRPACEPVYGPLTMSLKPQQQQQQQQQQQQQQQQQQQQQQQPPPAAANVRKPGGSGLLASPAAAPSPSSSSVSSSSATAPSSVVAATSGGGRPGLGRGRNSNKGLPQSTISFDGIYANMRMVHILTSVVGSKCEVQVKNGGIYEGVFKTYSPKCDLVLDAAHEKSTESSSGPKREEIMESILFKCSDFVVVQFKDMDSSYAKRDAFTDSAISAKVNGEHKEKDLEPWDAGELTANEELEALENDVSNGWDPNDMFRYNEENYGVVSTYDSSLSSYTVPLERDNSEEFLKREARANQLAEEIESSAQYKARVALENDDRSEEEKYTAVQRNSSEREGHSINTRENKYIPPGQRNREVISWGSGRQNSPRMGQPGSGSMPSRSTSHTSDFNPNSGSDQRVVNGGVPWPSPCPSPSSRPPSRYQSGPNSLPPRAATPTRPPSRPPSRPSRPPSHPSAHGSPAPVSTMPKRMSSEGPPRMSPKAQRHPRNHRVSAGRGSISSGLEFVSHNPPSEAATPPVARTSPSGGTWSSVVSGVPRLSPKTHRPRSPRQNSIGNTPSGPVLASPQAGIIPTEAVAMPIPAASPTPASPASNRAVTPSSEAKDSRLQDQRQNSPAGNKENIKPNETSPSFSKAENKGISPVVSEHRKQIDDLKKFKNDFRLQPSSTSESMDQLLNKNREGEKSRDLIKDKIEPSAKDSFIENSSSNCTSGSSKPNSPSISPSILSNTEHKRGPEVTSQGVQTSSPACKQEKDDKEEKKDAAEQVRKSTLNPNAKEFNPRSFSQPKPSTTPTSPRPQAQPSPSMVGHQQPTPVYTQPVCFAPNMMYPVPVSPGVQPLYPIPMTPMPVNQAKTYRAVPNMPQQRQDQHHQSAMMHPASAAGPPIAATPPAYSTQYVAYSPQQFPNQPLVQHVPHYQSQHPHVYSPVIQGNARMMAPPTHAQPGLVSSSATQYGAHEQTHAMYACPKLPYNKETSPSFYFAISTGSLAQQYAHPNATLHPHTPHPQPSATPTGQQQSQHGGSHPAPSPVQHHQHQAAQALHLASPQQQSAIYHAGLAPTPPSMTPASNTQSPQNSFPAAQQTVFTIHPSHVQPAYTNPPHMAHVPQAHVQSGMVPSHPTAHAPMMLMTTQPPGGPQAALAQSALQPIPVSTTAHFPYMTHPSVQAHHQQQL

The assay has as its target Ataxin-2 (Homo sapiens) (UniProt Q99700). The experiment in a line: qHTS for Inhibitors of ATXN expression. The assay is classed as functional.
For `CCCCn1c(NC(=O)c2ccc(Br)o2)c(C(=O)OCC)c2nc3ccccc3nc21`, the Potency entry was “inactive”.

Turning to `CCCNC(=O)c1c(N)n(Cc2ccco2)c2nc3ccccc3nc12`, the Potency result is “inactive”.

Consider `C=CCc1ccccc1OCCn1c(C2CC(=O)N(Cc3ccc(F)cc3)C2)nc2ccccc21` (configuration not stated), for which the Potency is 39.8 µM (active).

As for `CCn1c(=O)oc2cc(NC(=O)CCl)ccc21`, the Potency was 37.7 µM (active).

Turning to `CCN(C(=O)COC(=O)c1cn(C)c2ccccc12)c1ccc(F)cc1`, the Potency result is “inactive”.

As for `ClCCN(CCCl)c1ccc(-n2cnc3c(Cl)ncnc32)cc1`, the Potency was 35.5 µM (active).

Regarding `Nc1c2c(nc3ccccc13)CCN(Cc1ccccc1)C2`, the Potency result was “inactive”.

Take `CC(=O)OC(C)(C)/C=C/C(=O)[C@](C)(O)[C@H]1[C@H](O)C[C@@]2(C)[C@@H]3CC=C4[C@H](C[C@H](O)C(=O)C4(C)C)[C@]3(C)C(=O)C[C@]12C`: the Potency is 39.8 µM (active).

Regarding `COc1ccc(-n2c(/C=C/c3ccc(O)cc3)nc3ccccc3c2=O)cc1`, the Potency result was “inactive”.

`COc1cccc(CNCCc2cccc(F)c2)c1OC`: the Potency entry was “inactive”.

Consider `COCCCn1c(N)c(C(=O)NCc2ccco2)c2nc3ccccc3nc21`, for which the Potency entry is “inactive”.

As for `Cc1cc(C)cc(N2C(=O)NC(=O)/C(=C\c3cc(C)n(C)c3C)C2=O)c1`, the Potency result is “inactive”.

`CCOc1ccc2nc(NN=C3C(=O)NC(=S)NC3=O)sc2c1`: the Potency is 15 µM (active).

`CC[n+]1c(/C=C/C=C/c2ccc(N(C)C)cc2)sc2ccccc21`: the Potency was 5.32 µM (active).

On to `CN(c1ccc(O)cc1)c1ccc([N+](=O)[O-])c2nonc12`, for which the Potency is 20 µM (active).

`CC1(C)OC(c2ccccc2)=C/C(=C/C=C2C(=O)NC(=O)NC2=O)O1`: the Potency entry was “inactive”.

Take `CCOC(=O)[C@]12Cc3ccccc3[C@H]1N(C(C)C)C(=O)c1ccccc12`: the Potency is 22.4 µM (active).

Consider `CCC1(C)OC(c2ccccc2)=C/C(=C/C=C2C(=O)NC(=O)NC2=O)O1` (configuration not stated), for which the Potency result is “inactive”.

Take `COc1ccc(-n2nnnc2C(c2ccnc3ccccc23)N2CCC3(CC2)C(=O)NCN3c2ccccc2)cc1` (configuration not stated): the Potency is 39.8 µM (active).

Consider `CCn1nc(/C=C/c2ccccc2)nc2c(=O)n(C)c(=O)nc1-2`, for which the Potency was 10.6 µM (active).

As to `O=C1NC(=S)N(c2ccccc2F)C(=O)/C1=C\c1cccs1`, the Potency is 31.6 µM (active).

Consider `CSCCC(c1nnnn1C1CCCCC1)N1CCC2(CC1)C(=O)NCN2c1ccccc1` (configuration not stated), for which the Potency is 39.8 µM (active).

`COc1ccc(C(=O)C2CCCN(Cc3ccc(C)s3)C2)cc1OC` (configuration not stated): the Potency entry was “inactive”.

For the compound `CC(C)c1ccc(N2C(=O)NC(=O)/C(=C/C=C/c3ccco3)C2=O)cc1`, the Potency was 39.8 µM (active).

As for `COCCCNC(=O)c1c(N)n(Cc2ccco2)c2nc3ccccc3nc12`, the Potency entry was “inactive”.

Consider `O=C(NC1CCCCC1)N1Cc2cc(-c3ccccc3)ccc2-n2nncc2C1`, for which the Potency is 39.8 µM (active).

Turning to `Fc1ccc(C2=CCN(C(c3cccs3)c3nnnn3CCc3ccccc3)CC2)cc1` (configuration not stated), the Potency was 39.8 µM (active).

In the case of `O=C(NNC(=O)C12CC3CC(CC(C3)C1)C2)c1ccccc1F`, the Potency result is “inactive”.

Take `O=C(Cc1cc(=O)oc2cc(O)ccc12)NN=Cc1ccc(N(CCCl)CCCl)cc1`: the Potency entry was “inactive”.

Take `COP(=O)(OC)c1nc(-c2cccc3ccccc23)oc1NCCc1ccccc1`: the Potency result was “inactive”.

Regarding `Nc1c(C(=O)NCCN2CCOCC2)c2nc3ccccc3nc2n1Cc1ccccc1`, the Potency result is “inactive”.

Consider `CC1=NCCc2c1[nH]c1cc(O)ccc21`, for which the Potency result is “inactive”.

With `O=[N+]([O-])c1ccc(N(CCO)CCO)c2c1no[n+]2[O-]`, the Potency was 17.8 µM (active).

As to `CCN(CCCl)c1cc(CN(C)C)cc(NC(=O)c2ccc(C(=O)Nc3cc(CN(C)C)cc(N(CC)CCCl)c3)cc2)c1`, the Potency is 20 µM (active).

Turning to `CN1CCc2cc3c(cc2[C@@H]1O)OCO3`, the Potency entry is “inactive”.

On to `CCN1C(=O)C(=CNNC(=O)c2ccncc2)C(=O)N(CC)C1=S`, for which the Potency entry was “inactive”.

In the case of `COC(=O)Cn1cc(C=C2C(=O)N(C)C(=O)N(C)C2=O)c2ccccc21`, the Potency entry was “inactive”.

Turning to `CC[C@@H](O)C[C@H]1CCC[C@@]2(C[C@@H]3OC(=O)/C=C/[C@@](C)(O)[C@@H](O)[C@H](C)[C@@H](O)[C@H](OC4CCC(N(C)C)C(C)O4)[C@@H](O)[C@](C)(O)CCCCC/C=C/[C@@H]4CC(C)(C)O[C@@]4(O)C[C@H](O2)[C@H]3C)O1` (some centres not stated), the Potency was 2.99 µM (active).

`CC/C(=C(\c1ccc(O)cc1)c1ccc(OCCN(C)C)cc1)c1ccccc1`: the Potency is 39.8 µM (active).

Take `COc1ccc2[nH]c(C)c(CCNCc3cn(C)c4ccccc34)c2c1`: the Potency was 17.8 µM (active).

As for `ClCCN(CCCl)c1ccc(C=Cc2ccncn2)cc1`, the Potency entry was “inactive”.

With `Cc1cccc(OP(N)(=O)Oc2cccc(C)c2)c1`, the Potency result was “inactive”.

Turning to `CCOC(=O)c1c(NS(=O)(=O)c2ccccc2)n(CCCOC)c2nc3ccccc3nc12`, the Potency result was “inactive”.

`CCCC[C@@H](C)C[C@@H](C)C(=O)N(C)[C@@H](CC(C)C)C(=O)N[C@H](C(=O)N(C)[C@H](C(=O)N1C[C@@H](O)C[C@H]1C(=O)N1C(=O)C=C[C@@H]1C)C(C)C)C(C)OC(C)=O` (some centres not stated): the Potency was 10 µM (active).

`C/C(NCc1cccnc1)=C1/C(=O)NC(=O)N(c2ccc(Cl)cc2)C1=O`: the Potency result is “inactive”.

In the case of `CN(C)c1c([N+](=O)[O-])cc(N2C(=O)C=CC2=O)cc1[N+](=O)[O-]`, the Potency was 25.1 µM (active).

As to `C/C(=C\c1ccc(N(C)C)cc1)[N+](=O)[O-]`, the Potency is 22.4 µM (active).

In the case of `O=C(NCCc1ccccc1)[C@@H]1CC=C[C@@H]2CCN(Cc3ccc(Cl)c(Cl)c3)C(=O)[C@@H]21`, the Potency is 25.1 µM (active).

As to `C[C@@]12CC[C@H]3[C@@H](CC[C@]4(O)C[C@H](O)CC[C@@]34C=O)[C@]1(O)CC[C@@H]2C1=CC(=O)OC1`, the Potency was 0.708 µM (active).

On to `C[C@@]12CC[C@H](O)C[C@@H]1CC[C@H]1[C@@H]2C[C@@H](O)[C@]2(C)[C@@H](C3=CC(=O)OC3)CC[C@]12O`, for which the Potency was 3.16 µM (active).

Regarding `C=C1C(=O)O[C@@H]2C[C@@H](C)[C@@H]3C=CC(=O)[C@@]3(C)[C@@H](O)[C@H]12`, the Potency was 20 µM (active).

As to `COC(=O)C1=C(c2cccc(OCc3ccccc3)c2)C[C@@H]2CC[C@H]1N2C(=O)NC1CCN(Cc2ccccc2)CC1`, the Potency was 22.4 µM (active).

Consider `O=C1NC(=O)N(Cc2ccccc2)C(=O)/C1=C/NNC(=O)c1ccncc1`, for which the Potency entry is “inactive”.

For `COCCNC(=O)c1c(N)n(Cc2ccco2)c2nc3ccccc3nc12`, the Potency result was “inactive”.

Turning to `O=C1NC(=O)C(=Cc2ccc(SC3CCCCC3)o2)C(=O)N1`, the Potency was 22.4 µM (active).

For `O=C(c1ccc(-c2ccccc2)c(F)c1)C1CCCN(CCO)C1` (configuration not stated), the Potency result was “inactive”.

Take `Cc1cc(N(CCCl)CCCl)ccc1C=Cc1ccncn1`: the Potency entry was “inactive”.

Turning to `CCCCn1c(NS(=O)(=O)c2ccccc2)c(C(=O)OCC)c2nc3ccccc3nc21`, the Potency entry is “inactive”.

For the compound `CCOP(=O)(OCC)c1nc(-c2ccc(F)cc2)oc1NCc1ccccc1`, the Potency entry was “inactive”.

With `Cc1cnc(SCc2ccccn2)nc1C1CCCN(C(=O)c2scc3c2CCCC3)C1` (configuration not stated), the Potency was 25.1 µM (active).

On to `COc1cc(/C=C/c2nc3ccccc3c(=O)n2-c2ccccc2O)ccc1O`, for which the Potency entry is “inactive”.

In the case of `O=C1CN=C(c2ccccc2)c2cc(Cl)ccc2N1Cc1ccc(Cl)cc1`, the Potency is 28.2 µM (active).

For `CCCCCC[C@H]1C(=O)O[C@H](C)[C@H](NC(=O)c2cccc(NC=O)c2O)C(=O)O[C@@H](C)[C@H]1OC(=O)CC(C)C`, the Potency entry is “inactive”.

On to `COc1cccc(-c2nc3cc4c(cc3cc2CN(C(=O)c2cccs2)C2CC2)CCC4)c1OC`, for which the Potency is 35.5 µM (active).

As for `Clc1cccc(N2Cc3cc(-c4ccccc4)ccc3-n3nncc3C2)c1`, the Potency was 39.8 µM (active).

In the case of `O=C1NCN(c2ccccc2)C12CCN(C(c1cc3ccccc3o1)c1nnnn1Cc1ccccc1)CC2` (configuration not stated), the Potency is 39.8 µM (active).

With `Cc1ccc(CN2CCCC(C(=O)c3cccc(C(F)(F)F)c3)C2)o1` (configuration not stated), the Potency result was “inactive”.

Consider `CC(=O)OC(C)(C)/C=C/C(=O)C(C)(O)C1C(O)CC2(C)C3CC=C4C(CC(O)C(=O)C4(C)C)C3(C)C(=O)CC12C` (configuration not stated), for which the Potency is 0.189 µM (active).

With `COP(=O)(OC)c1nc(-c2cccc3ccccc23)oc1N1CCCCC1`, the Potency entry was “inactive”.

Take `Cc1cccc(C)c1-n1nnnc1C(c1cccs1)N1CCC2(CC1)C(=O)NCN2c1ccccc1` (configuration not stated): the Potency was 31.6 µM (active).

`CC[C@@]1(O)C(=O)OCc2c1cc1n(c2=O)Cc2cc3c(NC(=O)CN)cccc3nc2-1`: the Potency result was “inactive”.

As for `NNC(=O)CN1C(=O)CN=C(c2ccccc2)c2cc(Br)ccc21`, the Potency entry was “inactive”.

As to `CCOc1c(Cl)cc(CNC(C)C(O)c2ccccc2)cc1OC` (configuration not stated), the Potency entry is “inactive”.

`C[C@H]1CC[C@@H]2[C@@H](C)[C@H]3[C@H](C[C@H]4[C@@H]5CC=C6C[C@@H](O[C@@H]7O[C@H](CO)[C@H](O)[C@H](O[C@@H]8O[C@H](CO)[C@@H](O)[C@H](O)[C@H]8O)[C@H]7O[C@@H]7O[C@@H](C)[C@H](O)[C@@H](O)[C@H]7O)CC[C@]6(C)[C@H]5CC[C@]34C)N2C1`: the Potency was 22.4 µM (active).

Consider `CCc1nc2ccc(N3CCN(C)CC3)cc2nc1CC`, for which the Potency entry was “inactive”.

As to `N=C(N)N/N=C/c1cn(-c2ccccc2)nc1-c1cccs1`, the Potency is 11.2 µM (active).

As to `CN(C)c1ccc(/C=C/C=C2/C(=O)NC(=O)N(c3ccccc3)C2=O)cc1`, the Potency was 15 µM (active).

Turning to `COCCCNC(=O)c1c(NC(=O)c2ccccc2Cl)n(Cc2ccccc2)c2nc3ccccc3nc12`, the Potency result was “inactive”.

As to `CCC1C(=O)OCC1Cc1cncn1C` (configuration not stated), the Potency result is “inactive”.

Consider `Cc1ccc(N/N=C/C=C/c2ccco2)cc1`, for which the Potency result is “inactive”.

As for `CCCCCN1C(=O)c2cc(OC)ccc2[C@@]2(C(=O)OCC)Cc3cc(OC)ccc3[C@@H]12`, the Potency was 11.2 µM (active).

As to `COCCNC(=O)c1c(N)n(CCC(C)C)c2nc3ccccc3nc12`, the Potency entry was “inactive”.

With `COC(=O)c1ccc(C(C(=O)NC2CCCCC2)N(CCN2CCOCC2)C(=O)Cc2cccs2)cc1` (configuration not stated), the Potency entry is “inactive”.

As to `CCOc1ccc(N/C=C2/C(=O)NC(=S)N(Cc3ccccc3)C2=O)cc1`, the Potency entry was “inactive”.

For the compound `CCC(Nc1ccccc1N)=C1C(=O)NC(=O)NC1=O`, the Potency result is “inactive”.

Regarding `COc1cccc(C(c2nnnn2C(C)(C)C)N2CCC3(CC2)C(=O)NCN3c2ccccc2)c1OC` (configuration not stated), the Potency is 39.8 µM (active).

`COc1cc(Cl)ccc1Nc1ncc(C(=O)N2CCN(c3ccccc3OC)CC2)c2ccccc12`: the Potency entry was “inactive”.
